# About 83,000 compounds went through this panel and 20% of them were active in at least one assay; those are over-represented in the sample as a whole.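 Testing used 96-well plates and a 48-hour single-concentration exposure. Example: -40 means 40% of the starting cells died.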 Calls of active or inactive are those of the source.
# System: IGROV1 ovarian
# Experiment: NCI-60 one-dose screen, 48 h (100 = growth as untreated, 0 = no growth, -100 = all killed)
# Conditions: 10 µM unless noted
# Description: Growth inhibition of the IGROV1 human tumor cell line is measured as a screen for anti-cancer activity. Cells are grown in 96 well plates and exposed to the test compound for 48 hours. Compounds are tested at a single concentration, which is 10^-5 M for most compounds. The reported endpoint is percent growth (GI% or GIPRCNT), where numbers from 0 - 100% represent growth inhibition, and numbers from -100% - 0 represent cell death. For example, a value of 40 represents 60% growth inhibition. A value of 0 means no net growth occurred over the course of the experiment. A value of -40 indicates 40% of cells at the beginning of the experiment died by the end of the experiment. A value of -100 means all cells are dead at the end of the experiment.
# NCI-60 Human Tumor Cell Lines Screen was performed using the standard one-dose NCI protocol, which is described in more detail at https://dtp.cancer.gov/discovery_development/nci-60/default.htm.
# Compounds with GIPRCNT values below 10 were considered active. Activity score was based on GIPRCNT using the following formula: […]
# Score is 0 for GIPRCNT values of 100 or above, 50 for GIPRCNT values of 0, and 100 for GIPRCNT values of -100.
row,SMILES,growth
1,O=C(Nc1ccccc1C(F)(F)F)C1=NCCCCN1,101% (inactive)
2,C=C(C)[C@@H]1CC[C@]2(COCCCNCCCN)CC[C@]3(C)[C@H](CC[C@@H]4[C@@]5(C)CC[C@H](OCCCN)C(C)(C)[C@@H]5CC[C@]43C)[C@@H]12,-81.1% (active)
3,COC(=O)c1sc(-c2ccc(C)cc2)cc1O,100% (inactive)
4,CC(=O)[C@H]1CC[C@]2(C)[C@@H]1CC[C@@H]1[C@@]3(C)C/C(=C/c4cccnc4)C(=O)C(C)(C)[C@@H]3CC[C@]12C,93.4% (inactive)
5,CCCC[N+]1(C)CCN=C1Cc1ccccc1 (stereo not given),106% (inactive)
6,Fc1ccc(/C=C/c2cc(/C=C/c3ccc(F)cc3)n(-c3cc(F)cc(F)c3)n2)cc1,90.3% (inactive)
7,O=C1CCc2c(sc3[nH]c(=S)n(-c4cc(C(F)(F)F)cc(C(F)(F)F)c4)c(=O)c23)C1,-10.5% (active)
8,CC(=O)Cc1nsc(NC(=O)c2cc(-c3cc(Cl)ccc3Cl)oc2C)n1,109% (inactive)
9,COC(=O)[C@H](C)NC(=O)[C@@H]1CCCN1C(=O)CNC(=O)[C@H](C)N,109% (inactive)
10,CC(C)(C)n1cc(-c2ccnc(NCCNS(=O)(=O)c3ccc(Br)cc3)c2)c(-c2cccc(O)c2)n1,40.4% (inactive)
11,C#CCOc1cccc(-c2ncnc3cc(NC(=O)CCl)ccc23)c1,-54.2% (active)
12,Nc1nc(Nc2ccc([N+](=O)[O-])cc2O)nc(C(Cl)(Cl)Cl)n1,88% (inactive)
13,CSc1nc(CC(C)C)c(C#N)c(=O)n1C,71.8% (inactive)
14,COc1ccc(C(c2cc(OC)c(OC)c(OC)c2)n2cncn2)cc1O (stereo not given),49.2% (inactive)
15,Cc1ccc(-c2nc(C#N)c(S(=O)(=O)n3nc(C)cc3N)o2)cc1,80.8% (inactive)
16,Oc1c(Cl)cc(Cl)c2ccc(CN3CCNCC3)nc12,43.3% (inactive)
17,O=C1NC(=O)C(=Cc2cc(-c3ccc(Cl)cc3)n(-c3ccccc3)n2)C(=O)N1,93.1% (inactive)
18,Cc1cc(N2CCOCC2)nc(N(CCCNc2ccnc3cc(Cl)ccc23)Cc2ccc3c(c2)OCO3)n1,4.36% (active)
19,CNC(=O)c1cc(Oc2cccc3nc(NC(=O)Nc4ccc(F)cc4F)ccc23)ccn1,35% (inactive)
20,O=C(CSc1nnc(-c2ccc(Cl)c(Cl)c2)n1-c1ccccc1)Nc1ccc(C(=O)/C=C/c2ccc(Cl)cc2)cc1,89.2% (inactive)

row,SMILES,growth
1,O=CN1N=C(c2cccc(Nc3ccncc3)c2)CC1c1ccc2c(c1)OCO2 (stereo not given),102% (inactive)
2,C#CC(F)(F)[C@]1(O)CCC2C3CCC4=CC(=O)CCC4=C3[C@@H](c3ccc(N(C)C)cc3)C[C@@]21C (stereo not given in full),99% (inactive)
3,COc1nc2ccccc2cc1/C=C1/C=C(c2ccccc2)NC1=O,39% (inactive)
4,COc1ccc(C(=O)/C=C/c2ccc(C)cc2)cc1S(N)(=O)=O,28% (inactive)
5,Cc1ccc(NC(=O)c2ccc(Nc3ncnc4c3cnn4-c3cccc(F)c3)cc2)cc1,97.9% (inactive)
6,Cc1cc([N+](=O)[O-])ccc1NC(=O)c1ccc2c(c1)nc(-c1ccccc1)n2C1CCCCC1,111% (inactive)
7,Clc1nc(N2CCC[N+]3(CC2)CC[N+]2(CCCNCC2)CC3)nc(N2CCC[N+]3(CC2)CC[N+]2(CCCNCC2)CC3)n1 (stereo not given),97.3% (inactive)
8,COc1cc(C(=O)c2c(-c3ccccc3)oc3ccccc23)cc(OC)c1O,41.1% (inactive)
9,COc1ccc(/C(C)=C(\c2ccc(Cl)cc2)c2ccc(OCCCN(C)C)cc2)cc1,81.3% (inactive)
10,O=c1c2cccc3c(N4CCOCC4)ccc(c32)c2nc3ccccc3n12,58.3% (inactive)
11,C/C=C(/C)C(=O)O[C@@H]1CC(C)(C)CC2C34OC(=O)[C@@]21CC[C@@]3(C)[C@]1(C)CCC2C(C)(C)C(=O)CC[C@]2(C)C1C[C@@H]4O (stereo not given in full),72.6% (inactive)
12,CCOC(=O)c1cc(C(=O)c2cc(OC)cc(OC)c2)n2ccccc12,52.7% (inactive)
13,CCCCC/C=C/CCC(=O)N[C@H]1[C@H](Oc2c3cc4cc2Oc2ccc(cc2Cl)[C@@H](O[C@@H]2O[C@H](CO)[C@@H](O)[C@H](O)[C@H]2NC(C)=O)[C@@H]2NC(=O)[C@H](NC(=O)[C@@H]4NC(=O)[C@H]4NC(=O)[C@@H](Cc5ccc(c(Cl)c5)O3)NC(=O)[C@@H](N)c3ccc(O)c(c3)Oc3cc(O)cc4c3)c3ccc(O)c(c3)-c3c(O[C@H]4O[C@H](CO)[C@@H](O)[C@H](O)[C@@H]4O)cc(O)cc3[C@H](C(=O)O)NC2=O)O[C@H](CO)[C@H](O)[C@@H]1O,101% (inactive)
14,COc1ccc(/C=N\NC(=O)c2ccc3nc(-c4ccc(Cl)cc4)[nH]c3c2)cc1,14.6% (inactive)
15,C(CCCSC1=NCCN1)CCSC1=NCCN1,101% (inactive)
16,CN1CCN(Cc2ccc(NC(=O)c3cc(C#Cc4cnc(N)c5ncccc45)n(C)n3)cc2C(F)(F)F)CC1,113% (inactive)
17,O=S(=O)(Nc1ccc(Br)cc1)c1ccc(-c2cnc(C3CC3)o2)cc1,36.1% (inactive)
18,CN1CCN(CC(=O)N(C)c2ccc(N=C(c3ccccc3)c3c(O)[nH]c4ccc([N+](=O)[O-])cc34)cc2)CC1,49.3% (inactive)
19,O=C(CSc1nc(-c2ccccc2)cn1-c1ccc(Cl)cc1)c1ccc([N+](=O)[O-])cc1,96.5% (inactive)
20,CC(=O)Oc1ccccc1C(=O)N(Cc1ccc2c(Cl)cc(Cl)c(O)c2n1)c1ccccc1,42.8% (inactive)

# Source: PubChem BioAssay (NCI)
